HT1080 IDH1KD tx – toxicity to HT-1080 IDH1 knockdown cells (counter line) | Potency, µM (titrated, usually from 46.1 µM), inactives show at the highest dose activity, negative = toxicity, hits mostly cytotoxic | HT-1080 IDH1 knockdown viability, ATP luminescence, 48 h | actives 2% (n = 360,000);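 also: 0% = DMSO wells and -100% = cell-free medium wells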
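Viability of IDH1-knockdown HT-1080 fibrosarcoma cells was assessed by CellTiter-Glo after 48 h at 37 °C with titrated compound; concentration-effect curves were classified by fit quality and response size.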
HT1080NT lethal – kills 2HG-producing HT-1080-NT fibrosarcoma cells | actives 1.6% (n = 360,000) | HT-1080-NT fibrosarcoma viability, CellTiter-Glo ATP luminescence, 48 h | Potency, µM (top dose mostly 46.1 µM), for inactives: at the highest dose activity, negative = less viability, hits mostly cytotoxic;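 also: NT is the 2HG producing partner of a matched IDH1 knockdown line; 0% = DMSO-treated cells and -100% = media-only wells without cells; nearly all actives have a fitted effect of over 55% in size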
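A 48-hour cytotoxicity screen used HT-1080-NT cells plated 2 hours before compound delivery. ATP-based CellTiter-Glo luminescence measured viability, normalized to DMSO and no-cell controls.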
KB-3-1 tox – kills parental KB-3-1 adenocarcinoma cells. Potency, µM (series often up to 46.1 µM), actives largely listed as cytotoxic. actives 1.4% (n = 400,000). KB-3-1 viability, CellTiter-Glo ATP luminescence, 72 h; also: nearly all actives have a fitted effect of over 60% in size
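Using CellTiter-Glo luminescence, growth of non-resistant KB-3-1 adenocarcinoma cells is assessed 72 h after pin-tool compound addition at 37 °C. Normalized responses across the concentration series yield fitted curves.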
TDP1 cell CPT – growth inhibition of DT40 Tdp1-/-;hTDP1 cells with camptothecin (screen for TDP1 inhibitors); chicken DT40 Tdp1-/-;hTDP1 cells + 20 nM CPT, ATP luminescence, 48 h; Potency, µM (doses to about 46.2 µM), inactives show at the top dose activity change, negative = growth inhibition, actives largely listed as inhibitors; actives 12% (n = 420,000); AID 686979; also: nearly all actives have a fitted effect of over 55% in size
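Chicken DT40 Tdp1-/- cells stably complemented with human TDP1 were seeded at 400 cells/well in medium containing 20 nM camptothecin, exposed to pin-transferred compounds, and grown at 37 °C for at least 48 hr. Viability was read as ATP luminescence.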
TDP1 cell noCPT – qHTS for Inhibitors of human tyrosyl-DNA phosphodiesterase 1 (TDP1): qHTS in cells in absence of CPT; DT40 Tdp1-/- hTDP1 cells, no CPT, ATP luminescence, 48 h; Potency, µM (doses to about 46.2 µM), inactives show at the top dose activity change, negative = growth inhibition, hits mostly inhibitors; actives 15% (n = 420,000); also: nearly all actives have a fitted effect of over 55% in size
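Chicken DT40 Tdp1-/- cells complemented with human TDP1, screened without camptothecin (DMSO vehicle only), 400 cells/well. Compounds pin-transferred, cells incubated at 37 °C for at least 48 hr. Growth read as ATP-dependent luminescence (CellTiter-Glo, 30 min at RT).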
KB-V1 MDR tox – kills drug-selected multidrug resistant KB-V1 cells; KB-V1 MDR cells viability, CellTiter-Glo, 72 h; Potency, µM (highest dose often 46.1 µM), hits mostly cytotoxic; actives 3.4% (n = 400,000); AID 1347076; also: nearly all actives have a fitted effect of over 60% in size
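KB-V1, DMEM (no phenol red) + 10% FBS; cpd pin-transferred, titration series; 72 h, 37 degrees C; CellTiter-Glo, luminescence. Data normalized, curve-fit.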
The depositor's hits bear a star; i = inactive; u = inconclusive; x = no result given. The list is not random: actives were taken first. Their share in the collection is about 19%. Calls follow the shape of the dose curve; as a rule, active = well fitted curve in the direction sought with a large enough effect; inconclusive = small, poorly fitted or top-dose-only effect, or another doubt; inactive = no such curve, though single readings can be large; an effect the other way counts as inactive or inconclusive. Unless noted, % is scaled to controls: 0 for no effect and ±100 for the full control effect; potency is read from the fitted curve at half-maximal effect.

SMILES	HT1080 IDH1KD tx	HT1080NT lethal	KB-3-1 tox	TDP1 cell CPT	TDP1 cell noCPT	KB-V1 MDR tox
COC(=O)CCc1sc(NC2CCCCC2)nc1-c1ccc(OC)cc1	-3%	-10%	i	21µM*	18µM*	i
O=C(CN(C(=O)CCC(=O)Nc1nccs1)C1CCCC1)NCc1ccc2c(c1)OCO2	0%	1%	i	-5%	-13%	i
CC(C)NC(=O)C1(C)CCN1CCC(=O)c1ccccc1 (stereo not given)	4%	16%	i	13µM*	13µM*	i
Cc1ccc(S(=O)(=O)N(C)C)cc1NC(=O)CSc1nc2ncc(Cl)cc2[nH]1	-16%	-17%	i	u	u	i
O=c1[nH][nH]cc1C=Nc1cc(Cl)ccc1O	u	-14%	i	21µM*	u	u
CCCN(C(=O)c1cn(CC(C)C)c(=O)c2cc(OC)c(OC)cc12)c1cccc(C)c1	x	x	i	13µM*	15µM*	i
COc1cc(O)c2c(=O)cc(-c3ccccc3)oc2c1	1%	-5%	i	u	u	i
CC(=O)NC(c1ccc(N(C)C)cc1)c1cc(Cl)c2cccnc2c1O (stereo not given)	u	u	3.3µM*	4.6µM*	6.5µM*	u
O=[N+]([O-])c1ccc(-c2nc(C(Cl)Cl)c3ccccc3n2)cc1	11%	-4%	13µM*	0.15µM*	0.16µM*	i
Cc1ccc(-n2ncc3c(=O)n(CC#N)cnc32)cc1	-1%	-1%	i	-22%	-26%	i
CC1=NN(C(N)=S)C(=O)C1N=Nc1c(Cl)cc([N+](=O)[O-])cc1Cl (stereo not given)	-21%	-19%	i	u	16µM*	u
COc1ccc(N2CCN(CCCNC(=O)C3COc4ccccc4C3)CC2)cc1 (stereo not given)	x	x	i	12µM*	16µM*	i
Cc1ccc(-n2cc(CN3CCCN(C=O)CC3)c(-c3ccc(F)cc3)n2)cc1	-19%	-14%	i	u	u	i
CC1=NN(C(N)=S)C(=O)C1N=Nc1ccccc1[N+](=O)[O-] (stereo not given)	1%	7%	i	u	-20%	i
CNC(=O)CSc1nnc(-c2ccco2)n1-c1ccccc1OC	1%	13%	i	-2%	0%	u
CCCCCC(=O)Nc1cccc(C2=NOC3(C2)C[C@@H](C(N)=O)N(C(=O)c2cc([N+](=O)[O-])cc([N+](=O)[O-])c2C)C3)c1 (stereo not given in full)	-16%	-12%	i	u	u	i
Cc1ccc(F)c(S(=O)(=O)NC(=O)C2(C)CCN2C(=O)CCC2CCCC2)c1 (stereo not given)	18%	u	i	1%	6%	i
COc1ccc(N2CCC(CNC(=S)Nc3cc(C)cc(C)c3)C2)cc1 (stereo not given)	u	u	i	u	15µM*	i
Cc1ccc(-n2cnc(=O)c3cccnc32)cc1	2%	10%	i	-6%	-11%	i
Cc1c(C(=O)NCCc2ccccn2)cnn1-c1nccc(-c2cccs2)n1	x	x	x	-12%	-17%	x
CC(C)[C@H](NS(=O)(=O)c1ccc2c(c1)OCCO2)C(=O)OCC(=O)Nc1cc(Cl)ccc1Cl	-4%	-7%	i	u	29µM*	i
Cc1ccc2cc(CCNC(=O)c3ccc(Br)o3)c(=O)[nH]c2c1	17%	0%	u	u	u	18µM*
CCN(CC)C(=O)CSc1cn(CC(=O)N2CCCCCC2)c2ccccc12	x	x	x	u	-27%	x
O=C(CCC1N=C2c3ccccc3N=C(SCc3ccccc3F)N2C1=O)NCc1ccccc1 (stereo not given)	x	x	i	u	18µM*	i
CC(=O)Nc1cncc(-c2cnn(CC(C)C)c2)n1	7%	12%	i	-20%	-12%	i

Screening results as filed in PubChem.
